# Only some compounds are listed: those with a hit (about 9.5% of all), similar ones and a draw of the others.
# NS1 inh – blocks influenza NS1 protein function; Potency, µM (titrated, usually from 46.1 µM); 270,000 compounds, 0.4% hits; AID 2326; further: actives are rising curves; nearly all actives have a fitted effect of over 50% in size
#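 Recovery from NS1-induced slow growth read by OD600 in budding yeast switched to galactose assay medium (pH 6.0, -URA) at 1:100 dilution. Compound 23 nl per well; the matching strain lacking NS1 serves as control.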
# Pf growth 48h – inhibits P. falciparum growth in the first generation, 48 h; AID 504832; 310,000 compounds, 5.9% hits; P. falciparum luciferase growth in erythrocytes, 48 h; Potency, µM (doses to about 28.7 µM), usual class: inhibitors; active means well fitted inhibition curve with a large enough effect; inconclusive means small, poorly fitted or top-dose-only effect, or another doubt; inactive means no such curve, though single readings can be large or run the other way
#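 Luciferase-expressing P. falciparum in infected erythrocytes (2% hematocrit, 0.1% parasitemia final) in RPMI 1640/0.5% Albumax were exposed to compound for 48 hours at 37 C, 5% CO2; growth read as luminescence.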
# Pf growth 96h – inhibits malaria parasite growth, 96 h. P. falciparum luciferase reporter growth, 96 h. Potency, µM (highest dose often 28.7 µM), actives largely listed as inhibitors. 320,000 compounds, 6.9% hits; active means well fitted inhibition curve with a large enough effect; inconclusive means small, poorly fitted or top-dose-only effect, or another doubt; inactive means no such curve, though single readings can be large or run the other way
#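 Infected RBCs, 2% Hct / 0.05% parasitemia final; luciferase-reporter P. falciparum; cpd 96 h, 37 C, 5% CO2; luciferase detection reagent; luminescence.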
# SARS PLpro yeast – inhibitors of SARS-CoV papain-like protease in yeast. 330,000 compounds, 0.19% hits. Potency, µM (titrated, usually from 32.9 µM), usual class: activators. S. cerevisiae expressing SARS-CoV PLpro, growth rescue; further: nearly all actives have a fitted effect of over 55% in size
# RE007 growth inh – less growth of the S. pombe RE007 Vpr strain; S. pombe RE007 Vpr strain, BacTiter-Glo ATP luminescence, 24 h; Potency, µM (top dose mostly 92.2 µM), usual class: inhibitors; 360,000 compounds, 0.21% hits; AID 651644; active means well fitted falling curve with a large enough effect; inconclusive means small, poorly fitted or top-dose-only effect; inactive means no such curve, though single readings can be large or run the other way; further: nearly all actives have a fitted effect of over 50% in size
#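 Fission yeast RE007 carrying one integrated HIV-1 vpr copy, seeded at OD 0.01 in PMG+AL medium with 23 nL pinned compound. Grown 24 h at 30 degrees; viability read by BacTiter-Glo luminescence after 5 min.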
# A number is an active result; . = inactive; ? = inconclusive; / = not tested or not shown; [ ] = dose if it differs, or a comment. Unless noted, the call rests on the fitted dose curve.
SMILES,NS1 inh,Pf growth 48h,Pf growth 96h,SARS PLpro yeast,RE007 growth inh
C#C[C@]1(O)CC[C@H]2C3CCC4=Cc5oncc5CC4(C)C3CCC21C (stereo partly drawn),.,/,/,/,/
Cc1ccccc1CN1CCN(C(=O)CC(C)C)CC1,.,.,10µM,.,.
COc1ccc(Cn2cc(Cn3c4ccccc4c(=O)n3C(C)C)nn2)cc1,/,/,/,/,.
COc1ccc(CN2CCCC(CO)(Cc3ccc(F)cc3)C2)cc1C (stereo not drawn),.,14.7µM,?,.,.
COc1cc(/C=N/Nc2nc3ccccc3[nH]c2=O)ccc1O,/,?,?,.,.
O=C(Oc1c(CN2CCOCC2)cc(Cl)c2cccnc12)c1ccccc1Cl,/,?,1.31µM,.,?
CC(C)Nc1nnc(SCC(=O)c2c(N)n(Cc3ccccc3)c(=O)n(C)c2=O)s1,.,?,9.3µM,.,.
Cc1ccc(NC(=O)CCl)c(C)c1,.,1.9µM,10µM,.,.
Cn1cccc1/C=C(/C#N)c1ccc(F)cc1,/,.,.,.,.
NS(=O)(=O)c1ccc(CCNCc2ccccc2OCc2ccc(Cl)cc2)cc1,.,10µM,?,.,.
Cc1nn(CC(=O)N(C)C2(C#N)CCCCC2)c(C)c1[N+](=O)[O-],/,.,.,.,.
CCN(CC)c1cc(C)c2cc(NC(=O)c3ccccc3F)ccc2n1,.,10µM,?,.,.
COc1cccc(CN(C)C(=O)c2ccc(N3CCCC3)c([N+](=O)[O-])c2)c1,.,.,13.1µM,.,.
CCOC(=O)N1CCN(CC(O)COc2ccc(C)c(C)c2)CC1 (stereo not drawn),.,.,.,.,.
N=c1n(Cc2ccccc2)c2ccccc2n1Cc1ccccc1,.,10µM,?,.,.
CC(C)Cc1ccc(CN2CCCC(NC(=O)CCN3CCOCC3)C2)cc1 (stereo not drawn),.,.,?,.,.
O=C(N/C(=C\c1ccc(Br)cc1)C(=O)N1CCOCC1)c1ccc([N+](=O)[O-])cc1,.,.,.,.,.
O=C(c1ccco1)N1CCN(c2ncnc3scc(-c4cccs4)c23)CC1,.,12µM,?,.,.
O=C(CN(Cc1ccc(Cl)cc1)C(=O)CNS(=O)(=O)c1ccccc1)NCC1CCCO1 (stereo not drawn),.,.,.,.,.
Cc1ccc(NC(=S)NC(NC(=O)c2ccccc2)C(Cl)(Cl)Cl)c(C)c1 (stereo not drawn),.,10.4µM,?,.,.
CCOC(=O)N=S(N)(=O)c1ccccc1 (stereo not drawn),.,.,10µM,/,.
CCC1Sc2ccc(S(=O)(=O)CCC(=O)Nc3cc(C)ccn3)cc2NC1=O (stereo not drawn),.,.,.,.,.
O=C(NC(=S)NNC(=O)c1cnccn1)c1ccc(Cl)cc1,.,4.1µM,?,.,.
CC(C)(CO)CNC1CCCN(C2Cc3ccccc3C2)C1 (stereo not drawn),.,.,.,.,.
Cc1cc(-c2ccc(C)c(S(=O)(=O)NCC3CCN(Cc4cccc(F)c4)CC3)c2)on1,.,9.28µM,?,.,.
SMILES,NS1 inh,Pf growth 48h,Pf growth 96h,SARS PLpro yeast,RE007 growth inh
C=CCOc1ccc(CN(C)C(=O)CNC(=O)c2ccc(-c3ccccc3)cc2)cc1,.,13.1µM,.,.,.
COc1ccc2[nH]c(=O)c(CN(Cc3cccs3)C(=S)Nc3cccc(C)c3)cc2c1,.,15µM,?,.,.
O=C(CCl)N=c1sccn1Cc1ccc(Cl)cc1Cl,/,?,12µM,.,.
COc1ccc(CCNC(=O)CSc2nc3[nH]ncc3c(=O)n2-c2ccc(C)c(Cl)c2)cc1OC,/,.,?,.,.
Cc1ccc(C(=O)C[n+]2cc(-c3ccc(C)cc3)n3c2CCCCC3)cc1,.,0.41µM,0.41µM,.,.
COc1cccc(NC(=O)c2ccc3c(c2)OCCO3)c1,.,.,?,.,?
COc1ccc(-n2ccnc(SCC(=O)NCc3ccc(C)cc3)c2=O)cc1Cl,/,?,?,.,.
COc1ccc(OC)c(NC(=O)c2ccc(NS(=O)(=O)c3c(C)noc3C)cc2)c1,.,.,?,.,.
Cc1ccc(SCCNC(=S)Nc2ccc(C)c(C)c2)cc1,.,?,.,.,.
O=C(Cc1ccc(Cl)cc1)Nc1cc(Cl)ccn1,/,/,/,/,.
Cc1ccc2c(c1)[nH]c1c(N3CCN(Cc4ccccc4)CC3)ncnc12,.,0.522µM,?,.,.
Cc1ccc(C)c(C2(O)CC(C)N(C)CC2C)c1 (stereo not drawn),.,.,6.6µM,.,.
Cc1ccc(NC(=O)C(=O)NCCOc2ccccc2Cl)cc1,.,.,.,.,/
CS(=O)(=O)c1ccc(C(=O)Nc2cc(S(C)(=O)=O)ccc2Cl)cc1,.,.,.,.,.
CC(C)CCON=O,/,.,.,/,/
COc1ccc(S(=O)(=O)NC(=O)C2(C)CCN2C(=O)Cc2ccc(C(C)(C)C)cc2)cc1 (stereo not drawn),/,/,/,/,.
O=C(CN(c1ccc(F)cc1)S(=O)(=O)c1ccccc1)NCCSC1CCCCC1,.,6.57µM,?,.,.
CCN1CCCC1Cn1cnc2c([nH]c3ccc(C)cc32)c1=O (stereo not drawn),.,.,?,.,.
C=CCn1c(CSc2ccccc2[N+](=O)[O-])n[nH]c1=S,.,/,.,.,.
Cc1ccc2c(c1)N(CC(=O)N1CCCCC1)C(=O)C(C)O2 (stereo not drawn),.,.,9.28µM,.,.
O=C(NCc1ccccc1CN1CCCC1)c1cccc(S(=O)(=O)N2CCCC2)c1,/,?,?,.,.
CC(CN1CCCCC1)NC(=O)c1cccs1 (stereo not drawn),.,.,.,.,.
Cc1c(C)n2c(SCC(=O)N3CCCCCC3)nnc2[nH]c1=O,/,.,?,.,.
Cc1c2cc(O)c(=O)cc-2oc2cc(O)c(O)cc12,.,/,/,?,?
Cc1ccc(C2CN(C)C3(C(=O)Nc4ccccc43)C23COc2ccccc2C3=O)cc1 (stereo not drawn),.,14.7µM,?,.,.
SMILES,NS1 inh,Pf growth 48h,Pf growth 96h,SARS PLpro yeast,RE007 growth inh
C/C(=N\NC(=O)c1ccc(C)cc1C)c1ccc2c(c1)OCO2,.,10µM,3.7µM,.,.
CCCc1nc(SCC(=O)Nc2cc(C)on2)c2ccccc2n1,.,.,2.08µM,.,.
COc1ccc(OC)c(-c2nnc3n2N=C(c2ccc(OC)c(OC)c2)CS3)c1,/,5.9µM,3.3µM,.,/
Cc1ccc(C2(C)NC(=O)N(CC(=O)Nc3cc(S(=O)(=O)N4CCOCC4)ccc3OC(C)C)C2=O)cc1 (stereo not drawn),/,/,/,/,.
Cc1cc(C)c2nc(SCC(=O)NC(=O)c3cccn3C)cc(C)c2c1,.,.,.,.,.
CCOc1ccc(Cn2nnc(C(=O)NCCc3ccccc3)c2N)cc1,.,/,?,.,.

# Screens (PubChem)
